# Data as given in PubChem BioAssay (NCI).
# This is part of a sample that, as a whole, favours compounds with a hit. Of some 79,000 tested, about 15% had one in any assay. Unmarked numbers belong to inactive results. Calls of active or inactive are those of the source. Rule as the data show it: active = growth inhibition above about 70%; inactive = the rest.
# Assays:
# [1] = NCI Yeast Anticancer Drug Screen. Data for the rad50 strain (AID 155);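 also: 0% = growth of vehicle-only cultures of the same strain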; settings: S. cerevisiae rad50 strain growth inhibition; at 50.0 µM; stronger effect = higher value
# Procedure, shortened: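 DNA repair mutant yeast, compound exposure, growth read-out; inhibition is taken relative to vehicle.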
# [2] = NCI Yeast Anticancer Drug Screen. Data for the mec2-1 strain (AID 157); settings: S. cerevisiae mec2-1 strain, at 50.0 µM, stronger effect = higher value
# Procedure, shortened: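 Test agents were screened against the mec2-1 yeast strain, with defined DNA repair or cell cycle alteration. Growth was scored as inhibition against vehicle-only controls.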
# [3] = NCI Yeast Anticancer Drug Screen. Data for the sgs1 mgt1 strain (AID 161);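 also: 0% = growth of cultures given vehicle only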; settings: S. cerevisiae sgs1 mgt1 strain, at 50.0 µM, stronger effect = higher value
# Procedure, shortened: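 Test agents were incubated with a DNA-repair-mutant yeast strain. Growth was then read and compared against vehicle-treated controls.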
# [4] = NCI Yeast Anticancer Drug Screen. Data for the cln2 rad14 strain (AID 165);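 also: 0% = growth equal to vehicle treated cultures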; settings: S. cerevisiae cln2 rad14 strain, at 50.0 µM, stronger effect = higher value
# Procedure, shortened: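 Growth of compound-exposed yeast (cln2 rad14 genotype) measured and expressed as inhibition relative to vehicle.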
# [5] = NCI Yeast Anticancer Drug Screen. Data for the bub3 strain (AID 167); settings: S. cerevisiae bub3 mutant strain, at 50.0 µM, stronger effect = higher value
# Procedure, shortened: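 In this screen, a yeast mutant lacking normal mitotic checkpoint function is challenged with compound. Relative growth versus vehicle gives the inhibition value.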
# [6] = NCI Yeast Anticancer Drug Screen. Data for the mlh1 rad18 strain (AID 175); settings: S. cerevisiae mlh1 rad18 strain growth inhibition; at 50.0 µM; stronger effect = higher value
# Procedure, shortened: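 In this whole-cell yeast screen, a strain with altered DNA damage repair is challenged with compound, and its growth is measured against matched vehicle-treated controls.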
SMILES,growth inhibition [1],growth inhibition [2] [%],growth inhibition [3],growth inhibition [4] [%],growth inhibition [5] [%],growth inhibition [6]
COc1c2c(cc3c(CCc4ccccc4)cc(=O)oc13)CCC(C)(C)O2,-5.95%,-22.8,-6.5%,15.4,-5.75,-27.3%
COC(=O)/N=c1\cc(N2CC=CCC2)nc(N)n1O,-5.85%,-10.7,-21.2%,18.9,-10.8,5.4%
CC(C)CC1NC(=S)N(c2ccccc2)C1=O (configuration not stated),-11%,-18.4,-13.7%,-10.1,-8.05,-24.7%
CC1CN=C(c2ccccn2)C(c2ccccn2)=N1 (configuration not stated),4.85%,6.6,14.5%,-1.1,17.4,10.2%
Cc1c([N+](=O)[O-])ccc2c(NCCCN(C)C)ccnc12,-2.5%,-5.65,-5.35%,-6.4,-14.3,-36.4%
CCOC(=O)N1C/C(=C\c2ccccc2)C(=O)/C(=C/c2ccccc2)C1,-6.85%,0.6,-12.3%,19.6,9.15,72.2% (active)
CCC(=O)Oc1ccc(CCC(C)=O)cc1,-0.55%,-6.35,-14.2%,-38.9,-10.6,30.5%
Cc1ccc(NC(=S)/N=C/c2c(O)[nH]c(=O)[nH]c2=O)c(C)c1,-9.4%,-20.4,-15.8%,-4.85,-24.5,2.05%
COC(=O)N1C(c2ccccc2)(c2ccccc2)CS1(=O)=O,15.2%,10.1,9.3%,15.6,11.8,5.25%
CNC(CC(=O)O)C(=O)O (configuration not stated),-0.4%,-3.95,-14.6%,-15.1,2.5,-3.05%
C/C(=N/N)c1sc(-c2nc(C)c(/C(C)=N\N)s2)nc1C,32.9%,-31.1,-26.9%,-16,-18.1,-11.3%
N#CC(C#N)=NNc1ccc2cn[nH]c2c1,-11.1%,28.2,2.7%,-21.1,-39.5,-1.95%
CC12CC(C/C1=N/O)C(C)(C)C2 (configuration not stated),-4.3%,16.4,1.55%,15.7,-7.65,9.6%
Cc1ccc(NC(=O)CC#N)c(C)c1,-11.8%,-10.2,-17.9%,-40.9,-0.7,4%
O=C1Nc2cc([N+](=O)[O-])c(Br)cc2C1=O,22.1%,27.4,0.7%,14.9,5.8,12.1%
CSc1nc2nc[nH]c(=O)c2[nH]1,-3.55%,-11.6,-5.75%,-14.1,-5.35,-2.5%
CC(=O)N/N=C/c1ccc([N+](=O)[O-])s1,13.3%,15.1,33.3%,-11.8,3.55,45.5%
CCOC(=O)c1c(-c2ccc(OC)cc2)c(C#N)c(=S)n(C2OC(CO)C(O)C(O)C2O)c1-c1ccccc1 (configuration not stated),6.7%,-29,-20%,-11.6,-12.4,2.95%
C=C/C=C1\CCOC1=O,1.15%,-5.9,2.85%,-3.05,3.1,-10.6%
OC(COc1ccc(Cl)cc1Cl)CN1CCCC1 (configuration not stated),10.1%,11.8,17.7%,5.05,-23.4,18.1%
CC1=CC(N)C2CC1C2(C)C (configuration not stated),-9.3%,-17.1,-29.1%,-37.6,-2.2,-1.65%

SMILES,growth inhibition [1],growth inhibition [2] [%],growth inhibition [3],growth inhibition [4] [%],growth inhibition [5] [%],growth inhibition [6]
O=C1/C(=C/c2ccc(C(=O)O)cc2)CNC/C1=C\c1ccc(C(=O)O)cc1,-7.4%,-14.9,-3.05%,-15.4,3.8,-11.8%
CC(=O)CCC(=O)CCC(C)=O,-0.05%,30.4,6.05%,-1.85,29.1,-2.7%
c1ccc(P(=Nc2cccc(N=P(c3ccccc3)(c3ccccc3)c3ccccc3)c2)(c2ccccc2)c2ccccc2)cc1,0.95%,6.9,28.2%,-2.6,0.05,6.6%
C/C(=N\NC(=O)c1cc(C)nc2ccc(Br)cc12)c1ccccc1O,71.1% (active),63,79.8% (active),48.3,7.3,72.5% (active)
C=C1CCC2(C)CCC3(C)C(CCC4C5(C)CCC(OC(C)=O)C(C)(C)C5CCC43C)C2C1C (configuration not stated),-4.05%,-5.9,4.6%,1.45,-5.15,26.6%
CC12CCCCC1=C(F)C(F)(F)S2 (configuration not stated),0.15%,-17.4,7.45%,24.6,-2.45,17.7%
O=C1CCCC2=C(N1)C(=O)C=CC2=O,-2.55%,20.9,17.1%,39.5,-0.2,-20.9%
Brc1ccccn1,35.5%,11,6.2%,-15.1,28.3,22.8%
O=[N+]([O-])C(C=C(n1nnc2ccccc21)n1nnc2ccccc21)=C(n1nnc2ccccc21)n1nnc2ccccc21,-20.1%,-2.75,16.7%,4.2,-6.45,5.35%
O=C(O)/C=C/c1c2ccc(=O)c(O)c-2oc2c(O)c(O)ccc12,36.4%,24.4,13.9%,-23.9,10.2,44.8%
Cc1ccc(S(=O)(=O)N/N=C2\C3CC4CC(C3)C2C4)cc1 (configuration not stated),-21%,-24.1,-12.9%,-6.5,-6.25,-15.2%
O=C1CCCC(=O)c2c(O)ccc(O)c21,4.4%,-4.15,9.5%,-3.4,10.7,5.65%
Cc1cccc(NC(C(=O)O)c2ccccc2)c1 (configuration not stated),-13.8%,8.8,-12.8%,-65.2,26.1,5.45%
C(=N\N1CCN(/N=C/c2c[nH]c3ccccc23)CC1)/c1c[nH]c2ccccc12,10.3%,-11.5,-12.8%,-1.05,0.7,-3.05%
N#CC12CCC(CC1)CC2Cl (configuration not stated),-15.7%,8.45,0.95%,4.4,1.5,-12.7%
O=C(O)c1ccc2c(c1)CC1(C2)Cc2ccccc2C1=O (configuration not stated),-16.4%,-4.9,-8.2%,-14.2,6.15,-2.75%
CSC1=N[C@H](c2ccccc2)CS1,21.9%,-9.85,21.7%,-3.1,20.2,23.4%
CSc1cc(C)c(O)c(CO)c1,6.7%,2.9,18.2%,-2.35,12.7,3%
CC(C(=O)O)[C@H]1CC[C@H]2[C@@H]3CCC4=CC(=O)CC[C@]4(C)[C@H]3CC[C@]12C (some centres not stated),-3.5%,-5.7,7.15%,-46.9,2.5,-10.2%
Nc1c(N=Nc2ccc(S(=O)(=O)Nc3cnccn3)cc2)cc(S(=O)(=O)O)c2ccccc12,10.6%,-2.45,8.3%,5.9,9.8,26.6%
Cc1cccc(N2CCN(S(C)(=O)=O)CC2)c1,16.6%,6.85,0.3%,18.4,6.75,5%
